According to ChEMBL document CHEMBL1961873, “Compounds: GSK PKIS; Assays: Nanosyn kinase panel” (2012):

Tests used:
[1] = target: T1, 3-phosphoinositide-dependent protein kinase 1 (Homo sapiens) (UniProt O15530); settings: at 0.1 µM;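 also: values are mean inhibition of PDK1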
T1 sequence (whole entry): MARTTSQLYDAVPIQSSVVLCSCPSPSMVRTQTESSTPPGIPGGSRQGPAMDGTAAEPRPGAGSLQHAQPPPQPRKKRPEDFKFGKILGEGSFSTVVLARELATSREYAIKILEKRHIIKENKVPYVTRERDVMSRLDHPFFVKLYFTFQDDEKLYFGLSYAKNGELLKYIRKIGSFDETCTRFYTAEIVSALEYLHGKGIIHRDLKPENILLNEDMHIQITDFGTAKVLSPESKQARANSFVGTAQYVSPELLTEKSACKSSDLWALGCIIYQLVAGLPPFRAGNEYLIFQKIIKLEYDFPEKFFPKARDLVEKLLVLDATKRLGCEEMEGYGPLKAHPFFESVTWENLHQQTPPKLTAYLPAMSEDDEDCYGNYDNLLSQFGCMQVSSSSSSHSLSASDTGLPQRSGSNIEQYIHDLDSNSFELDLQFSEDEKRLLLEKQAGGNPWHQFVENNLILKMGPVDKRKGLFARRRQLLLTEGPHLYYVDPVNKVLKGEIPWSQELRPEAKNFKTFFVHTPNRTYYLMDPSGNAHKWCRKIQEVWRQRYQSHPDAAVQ

[2] = target: cAMP-dependent protein kinase catalytic subunit alpha (Homo sapiens) (UniProt P17612); settings: at 0.1 µM
[3] = target: cAMP-dependent protein kinase catalytic subunit alpha (Homo sapiens) (UniProt P17612); settings: at 1 µM
[4] = target: Protein kinase C alpha type (Homo sapiens) (UniProt P17252); settings: at 0.1 µM
[5] = target: Protein kinase C alpha type (Homo sapiens) (UniProt P17252); settings: at 1 µM
[6] = target: Protein kinase C beta type (Homo sapiens) (UniProt P05771); settings: at 0.1 µM
[7] = target: Protein kinase C beta type (Homo sapiens) (UniProt P05771); settings: at 1 µM
[8] = target: Protein kinase C eta type (Homo sapiens) (UniProt P24723); settings: at 0.1 µM
[9] = target: Protein kinase C eta type (Homo sapiens) (UniProt P24723); settings: at 1 µM
[10] = target: Protein kinase C gamma type (Homo sapiens) (UniProt P05129); settings: at 0.1 µM
[11] = target: Protein kinase C gamma type (Homo sapiens) (UniProt P05129); settings: at 1 µM
[12] = target: T2, Protein kinase C iota type (Homo sapiens) (UniProt P41743); settings: at 0.1 µM
T2 sequence (whole entry): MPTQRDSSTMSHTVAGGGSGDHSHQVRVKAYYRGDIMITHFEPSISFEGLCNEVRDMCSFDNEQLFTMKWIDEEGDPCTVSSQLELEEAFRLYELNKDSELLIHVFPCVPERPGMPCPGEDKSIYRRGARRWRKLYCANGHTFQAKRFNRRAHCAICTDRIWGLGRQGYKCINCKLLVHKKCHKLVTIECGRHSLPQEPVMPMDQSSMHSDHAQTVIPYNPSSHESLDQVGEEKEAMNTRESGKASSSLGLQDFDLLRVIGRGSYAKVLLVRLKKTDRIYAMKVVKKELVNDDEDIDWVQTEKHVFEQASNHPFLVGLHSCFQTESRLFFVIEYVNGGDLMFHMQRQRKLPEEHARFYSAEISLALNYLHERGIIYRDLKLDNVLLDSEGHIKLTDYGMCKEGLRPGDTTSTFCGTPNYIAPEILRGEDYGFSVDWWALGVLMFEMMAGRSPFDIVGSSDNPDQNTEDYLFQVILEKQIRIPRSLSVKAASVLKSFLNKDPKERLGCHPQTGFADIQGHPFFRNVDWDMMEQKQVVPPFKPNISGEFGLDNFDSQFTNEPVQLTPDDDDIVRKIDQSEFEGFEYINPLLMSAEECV

[13] = target: T2, Protein kinase C iota type (Homo sapiens); settings: at 1 µM
[14] = target: Protein kinase C theta type (Homo sapiens) (UniProt Q04759); settings: at 0.1 µM
[15] = target: Protein kinase C theta type (Homo sapiens) (UniProt Q04759); settings: at 1 µM
[16] = target: Protein kinase C beta type (Homo sapiens) (UniProt P05771); settings: at 0.1 µM; remark: listed apart in the source
[17] = target: Protein kinase C beta type (Homo sapiens) (UniProt P05771); settings: at 1 µM; remark: listed apart in the source
[18] = target: T3, Serine/threonine-protein kinase D1 (Homo sapiens) (UniProt Q15139); settings: at 0.1 µM
T3 sequence (whole entry): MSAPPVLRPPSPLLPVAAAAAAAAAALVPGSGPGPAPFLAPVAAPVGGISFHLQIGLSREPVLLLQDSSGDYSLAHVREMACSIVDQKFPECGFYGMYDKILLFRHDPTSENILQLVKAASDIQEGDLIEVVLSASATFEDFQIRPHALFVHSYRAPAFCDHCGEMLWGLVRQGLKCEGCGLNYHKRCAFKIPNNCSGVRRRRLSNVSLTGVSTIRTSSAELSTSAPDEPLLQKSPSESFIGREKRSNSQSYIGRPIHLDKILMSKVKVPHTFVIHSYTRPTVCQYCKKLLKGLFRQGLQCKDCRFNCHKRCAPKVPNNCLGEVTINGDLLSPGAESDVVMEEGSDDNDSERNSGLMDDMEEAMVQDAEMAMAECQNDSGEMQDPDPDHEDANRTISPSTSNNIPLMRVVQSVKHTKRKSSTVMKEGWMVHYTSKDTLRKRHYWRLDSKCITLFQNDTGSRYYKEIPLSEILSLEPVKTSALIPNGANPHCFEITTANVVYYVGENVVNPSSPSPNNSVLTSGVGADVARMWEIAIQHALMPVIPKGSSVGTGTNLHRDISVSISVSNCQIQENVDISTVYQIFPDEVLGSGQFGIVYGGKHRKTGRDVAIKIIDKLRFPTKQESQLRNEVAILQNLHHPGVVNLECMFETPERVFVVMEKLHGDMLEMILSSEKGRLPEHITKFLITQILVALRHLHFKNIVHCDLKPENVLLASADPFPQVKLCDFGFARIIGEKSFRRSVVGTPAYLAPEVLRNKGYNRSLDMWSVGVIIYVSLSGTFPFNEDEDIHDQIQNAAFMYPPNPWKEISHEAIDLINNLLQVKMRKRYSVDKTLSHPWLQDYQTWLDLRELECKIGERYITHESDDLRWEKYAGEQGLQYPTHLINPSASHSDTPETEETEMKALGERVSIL

[19] = target: T3, Serine/threonine-protein kinase D1 (Homo sapiens); settings: at 1 µM
[20] = target: T4, Serine/threonine-protein kinase D2 (Homo sapiens) (UniProt Q9BZL6); settings: at 0.1 µM;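 also: reported percent inhibition values are means, part of the GSK PKIS kinase panel screen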
T4 sequence (whole entry): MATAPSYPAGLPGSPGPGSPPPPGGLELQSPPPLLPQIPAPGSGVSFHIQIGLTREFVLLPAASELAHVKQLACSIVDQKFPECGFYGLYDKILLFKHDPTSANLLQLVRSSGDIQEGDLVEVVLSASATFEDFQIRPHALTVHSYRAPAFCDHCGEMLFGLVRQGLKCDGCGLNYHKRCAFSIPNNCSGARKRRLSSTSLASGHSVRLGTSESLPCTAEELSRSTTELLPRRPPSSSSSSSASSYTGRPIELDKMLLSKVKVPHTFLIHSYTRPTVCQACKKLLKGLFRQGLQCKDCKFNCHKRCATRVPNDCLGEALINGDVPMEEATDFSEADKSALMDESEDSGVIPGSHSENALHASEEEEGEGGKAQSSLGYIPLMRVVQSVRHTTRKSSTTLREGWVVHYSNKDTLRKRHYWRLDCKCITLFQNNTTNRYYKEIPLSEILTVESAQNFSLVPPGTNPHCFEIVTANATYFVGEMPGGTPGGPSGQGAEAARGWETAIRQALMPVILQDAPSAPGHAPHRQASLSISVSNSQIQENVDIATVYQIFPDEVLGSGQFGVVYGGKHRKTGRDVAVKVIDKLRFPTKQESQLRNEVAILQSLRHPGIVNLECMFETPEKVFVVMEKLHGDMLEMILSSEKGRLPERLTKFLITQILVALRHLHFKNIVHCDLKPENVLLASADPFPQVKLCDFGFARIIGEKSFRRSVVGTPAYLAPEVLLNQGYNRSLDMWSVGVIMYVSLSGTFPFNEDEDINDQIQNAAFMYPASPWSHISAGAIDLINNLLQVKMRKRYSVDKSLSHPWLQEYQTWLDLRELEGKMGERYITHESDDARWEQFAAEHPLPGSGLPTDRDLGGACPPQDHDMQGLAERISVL

Protein kinase C beta type (Homo sapiens), sequence (P05771 2-671 limits assumed): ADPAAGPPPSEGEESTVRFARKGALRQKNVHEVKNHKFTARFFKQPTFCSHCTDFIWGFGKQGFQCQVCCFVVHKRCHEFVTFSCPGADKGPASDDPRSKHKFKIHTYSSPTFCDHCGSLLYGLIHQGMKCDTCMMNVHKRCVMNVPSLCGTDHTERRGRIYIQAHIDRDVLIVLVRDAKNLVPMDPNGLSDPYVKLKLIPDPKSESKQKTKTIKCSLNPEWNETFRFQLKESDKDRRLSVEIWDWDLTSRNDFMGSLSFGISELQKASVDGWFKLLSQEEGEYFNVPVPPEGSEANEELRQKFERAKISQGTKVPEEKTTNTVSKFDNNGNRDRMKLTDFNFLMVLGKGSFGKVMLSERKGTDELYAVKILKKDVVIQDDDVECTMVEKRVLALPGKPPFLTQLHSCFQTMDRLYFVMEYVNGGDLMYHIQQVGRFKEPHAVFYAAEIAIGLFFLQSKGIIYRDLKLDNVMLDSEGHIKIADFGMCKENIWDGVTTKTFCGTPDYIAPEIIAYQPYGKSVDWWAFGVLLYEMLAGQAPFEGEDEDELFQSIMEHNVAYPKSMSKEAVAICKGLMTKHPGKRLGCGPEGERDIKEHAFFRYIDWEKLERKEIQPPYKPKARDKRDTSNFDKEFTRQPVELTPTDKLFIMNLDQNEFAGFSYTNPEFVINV
Protein kinase C theta type (Homo sapiens), sequence (Q04759 whole entry, looked up): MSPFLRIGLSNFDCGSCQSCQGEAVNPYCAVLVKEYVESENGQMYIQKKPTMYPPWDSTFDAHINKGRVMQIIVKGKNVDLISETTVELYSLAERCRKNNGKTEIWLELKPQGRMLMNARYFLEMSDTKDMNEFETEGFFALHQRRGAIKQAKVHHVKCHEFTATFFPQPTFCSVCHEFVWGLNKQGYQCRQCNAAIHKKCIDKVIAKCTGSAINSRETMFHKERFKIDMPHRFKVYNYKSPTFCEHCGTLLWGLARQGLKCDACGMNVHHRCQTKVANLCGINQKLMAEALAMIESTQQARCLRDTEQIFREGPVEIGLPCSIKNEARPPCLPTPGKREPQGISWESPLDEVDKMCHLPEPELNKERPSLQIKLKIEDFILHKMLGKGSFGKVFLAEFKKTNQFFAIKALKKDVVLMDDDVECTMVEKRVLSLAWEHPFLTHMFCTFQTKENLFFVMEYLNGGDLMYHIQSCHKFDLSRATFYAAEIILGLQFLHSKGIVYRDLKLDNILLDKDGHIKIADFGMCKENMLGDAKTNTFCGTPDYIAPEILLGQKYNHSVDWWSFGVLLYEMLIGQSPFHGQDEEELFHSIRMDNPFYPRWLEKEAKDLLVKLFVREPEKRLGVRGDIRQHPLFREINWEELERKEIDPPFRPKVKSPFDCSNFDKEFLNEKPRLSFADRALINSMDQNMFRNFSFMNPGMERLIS
Protein kinase C eta type (Homo sapiens), sequence (P24723 whole entry): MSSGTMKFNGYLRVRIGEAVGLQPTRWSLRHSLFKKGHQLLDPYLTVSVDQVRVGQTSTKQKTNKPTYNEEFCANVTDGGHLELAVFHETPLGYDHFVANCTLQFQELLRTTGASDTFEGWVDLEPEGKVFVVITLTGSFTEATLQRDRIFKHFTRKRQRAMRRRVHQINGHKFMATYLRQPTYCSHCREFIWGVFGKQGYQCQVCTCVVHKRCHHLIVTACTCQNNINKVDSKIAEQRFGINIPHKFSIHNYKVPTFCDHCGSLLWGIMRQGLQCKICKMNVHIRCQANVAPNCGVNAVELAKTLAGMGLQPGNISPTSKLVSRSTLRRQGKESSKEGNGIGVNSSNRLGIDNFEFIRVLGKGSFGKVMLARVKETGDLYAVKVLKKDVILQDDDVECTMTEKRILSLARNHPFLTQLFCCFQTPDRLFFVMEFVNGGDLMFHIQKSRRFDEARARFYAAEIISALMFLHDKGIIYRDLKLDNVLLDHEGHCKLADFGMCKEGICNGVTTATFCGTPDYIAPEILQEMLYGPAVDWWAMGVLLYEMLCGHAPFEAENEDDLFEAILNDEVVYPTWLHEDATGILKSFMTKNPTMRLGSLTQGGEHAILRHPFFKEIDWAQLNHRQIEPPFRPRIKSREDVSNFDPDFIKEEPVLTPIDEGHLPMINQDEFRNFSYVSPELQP

COc1cc2ncn(-c3cc(OCc4ccccc4Cl)c(C(N)=O)s3)c2cc1OC
inhibition [1]: 7.8% | inhibition [2]: -0.08% | inhibition [3]: -0.94% | inhibition [4]: 0% | inhibition [5]: 1.42% | inhibition [6]: 0.65% | inhibition [7]: 0.68% | inhibition [8]: 1.47% | inhibition [9]: 2.19% | inhibition [10]: -0.07% | inhibition [11]: 2.36% | inhibition [12]: 1.15% | inhibition [13]: 0.82% | inhibition [14]: -0.26% | inhibition [15]: 0.66% | inhibition [16]: 0.93% | inhibition [17]: 0.76% | inhibition [18]: 0.01% | inhibition [19]: 0.57% | inhibition [20]: -0.54%

Cc1cc(O)cc(C)c1/C=C/c1cncc(-c2nn[nH]n2)c1
inhibition [1]: 2.02% | inhibition [2]: -1.63% | inhibition [3]: -1.78% | inhibition [4]: -2.41% | inhibition [5]: -0.54% | inhibition [6]: 0.1% | inhibition [7]: 2.35% | inhibition [8]: 1% | inhibition [9]: 5.67% | inhibition [10]: -3.08% | inhibition [11]: 3.79% | inhibition [12]: 2.14% | inhibition [13]: 2.11% | inhibition [14]: 2.61% | inhibition [15]: 3.08% | inhibition [16]: 1.15% | inhibition [17]: 4.04% | inhibition [18]: 1.38% | inhibition [19]: 4.65% | inhibition [20]: 2.35%

CC1=C(C(=O)Nc2ccc3[nH]ncc3c2)C(c2ccc(Cl)c(Cl)c2)CC(=O)N1 (stereo not given)
inhibition [1]: 3.64% | inhibition [2]: 7.32% | inhibition [3]: 43.1% | inhibition [4]: 0.41% | inhibition [5]: 1.24% | inhibition [6]: -1.01% | inhibition [7]: -0.1% | inhibition [8]: 0.22% | inhibition [9]: 14.1% | inhibition [10]: 1.51% | inhibition [11]: -2.08% | inhibition [12]: 0.23% | inhibition [13]: -0.03% | inhibition [14]: 0.6% | inhibition [15]: 5.07% | inhibition [16]: 0.17% | inhibition [17]: 0.61% | inhibition [18]: 0.89% | inhibition [19]: 4.46% | inhibition [20]: 1.41%

CCc1cccc(NC(=O)Nc2ccc(Oc3ccc4nc(NC(=O)OC)[nH]c4c3)cc2)c1
inhibition [1]: 2.37% | inhibition [2]: 2.93% | inhibition [3]: 0.86% | inhibition [4]: 0.7% | inhibition [5]: 0.72% | inhibition [6]: 0.28% | inhibition [7]: 1.12% | inhibition [8]: 2.69% | inhibition [9]: 2.14% | inhibition [10]: 1.95% | inhibition [11]: 2% | inhibition [12]: 0.46% | inhibition [13]: -1.58% | inhibition [14]: 0.42% | inhibition [15]: 1.12% | inhibition [16]: -0.27% | inhibition [17]: -1.17% | inhibition [18]: 1.25% | inhibition [19]: 1.01% | inhibition [20]: 0.52%

O=C(Nc1n[nH]c2nc(-c3ccco3)c(Br)cc12)C1CC1
inhibition [1]: 2% | inhibition [2]: 1.31% | inhibition [3]: 2.05% | inhibition [4]: 0.29% | inhibition [5]: 0.28% | inhibition [6]: 1.29% | inhibition [7]: -0.77% | inhibition [8]: 3.62% | inhibition [9]: 2.72% | inhibition [10]: 0.45% | inhibition [11]: 3.32% | inhibition [12]: 0.86% | inhibition [13]: 2.37% | inhibition [14]: 1.29% | inhibition [15]: 0.79% | inhibition [16]: 0.69% | inhibition [17]: 1.19% | inhibition [18]: 2.8% | inhibition [19]: 5.78% | inhibition [20]: 3%

CCn1c(-c2nonc2N)nc2c(C#CC(C)(C)O)nc(OC[C@@H](N)c3ccccc3)cc21
inhibition [1]: 0.47% | inhibition [2]: 77.5% | inhibition [3]: 79.3% | inhibition [4]: -2.77% | inhibition [5]: 8.94% | inhibition [6]: 6.21% | inhibition [7]: 36% | inhibition [8]: 81.4% | inhibition [9]: 96.8% | inhibition [10]: 8.95% | inhibition [11]: 45.3% | inhibition [12]: 1.26% | inhibition [13]: 0.8% | inhibition [14]: 11.9% | inhibition [15]: 52.5% | inhibition [16]: 3.74% | inhibition [17]: 23.1% | inhibition [18]: -0.47% | inhibition [19]: 9.57% | inhibition [20]: -0.26%

CC(C)=Cc1cccc2c1/C(=N/Nc1ccc(S(N)(=O)=O)cc1)C(=O)N2
inhibition [1]: 10.4% | inhibition [2]: 0.47% | inhibition [3]: 3.74% | inhibition [4]: 0.96% | inhibition [5]: 1.29% | inhibition [6]: 0.26% | inhibition [7]: 1.55% | inhibition [8]: 0.51% | inhibition [9]: 2.14% | inhibition [10]: 1.44% | inhibition [11]: 1.25% | inhibition [12]: 0.62% | inhibition [13]: 0.09% | inhibition [14]: 1.24% | inhibition [15]: 6.89% | inhibition [16]: 0.32% | inhibition [17]: 1.68% | inhibition [18]: 2.84% | inhibition [19]: 13.5% | inhibition [20]: -0.05%
